This passage reports Potency and outcome results from PubChem BioAssay (Tox21).

The target of assay [1] is Estrogen receptor beta (Homo sapiens) (UniProt Q92731). The assay can be described thus: qHTS assay to identify small molecule antagonists of the estrogen receptor beta (ER-beta) signaling pathway (AID 1259378; active = well fitted inhibition curve with a large enough effect in the signal ratio in the repeat runs, not every such curve was filed as active; the % refers to the signal ratio; note: potency is the fitted concentration of half-maximal effect). An outline of the steps: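 ER-beta-UAS-bla HEK293T (GripTite) cells in 2% charcoal-stripped FBS medium were preincubated 6 hr at 37C, dosed with compound, then stimulated with 1 nM E2 (final) for 16 hr; beta-lactamase reporter read by B/G FRET fluorescence after 2 hr substrate loading.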

Assay [2] is described as follows: qHTS assay to identify small molecule agonists of the androgen receptor (AR) signaling pathway in the presence of an antagonist - cell viability counter screen (AID 1259379; active = well fitted curve in the direction sought with a large enough effect in the repeat runs; an effect the other way counts as inactive or inconclusive; note: nearly all actives have a fitted effect of over 25% in size; note: potency is the fitted concentration of half-maximal effect). An outline of the steps: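 Viability counter screen: CellTiter-Fluor fluorescence, measured in the same wells as the luciferase read-out. MDA-kb2 cells, 3,000/well, with nilutamide at 3.0uM final and compounds at 15 concentrations, 16 hr at 37C, 0% CO2.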

Assay [3] in a line: qHTS assay to identify small molecule agonists of the estrogen receptor beta (ER-beta) signaling pathway - cell viability counter screen (AID 1259380; active = well fitted curve in the direction sought with a large enough effect in the repeat runs; an effect the other way counts as inactive or inconclusive; note: nearly all actives have a fitted effect of over 30% in size; note: potency is the fitted concentration of half-maximal effect). An outline of the steps:
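Luminescence read-out (CellTiter-Glo, 30 min, room temp) taken in the same wells as the beta-lactamase reporter assay; ER-beta-UAS-bla HEK293T cells exposed to DMSO-dissolved compounds for 16 hr at 37C in 2% charcoal-stripped FBS medium.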

For assay [4], the target named is Androgen receptor (Homo sapiens) (UniProt P10275). The experiment in a line: qHTS assay to identify small molecule agonists of the androgen receptor (AR) signaling pathway in the presence of an antagonist (AID 1259381). Note: nearly all actives have a fitted effect of over 15% in size. The method, boiled down:
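Luciferase read-out (ONE-Glo, 30min room temperature) in MDA-kb2 MMTV-reporter cells; agonist mode run in presence of AR antagonist nilutamide, 3.0uM final. Compounds tested as 15-point series, 16hr exposure at 37C, 0% CO2.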

Assay [5] in a line: qHTS assay to identify small molecule antagonists of the estrogen receptor beta (ER-beta) signaling pathway - cell viability counter screen (AID 1259382; active = well fitted curve in the direction sought with a large enough effect in the repeat runs; an effect the other way counts as inactive or inconclusive; note: nearly all actives have a fitted effect of over 55% in size; note: potency is the fitted concentration of half-maximal effect). An outline of the steps:
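Luminescent ATP read-out (CellTiter-Glo, 30 min, RT) taken in the same wells as the bla reporter assay. HEK293T ER-beta-UAS-bla cells in 2% charcoal-stripped FBS were exposed to compounds with 1nM E2 for 16 hr at 37C.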

Assay [6] concerns the target Estrogen receptor (Homo sapiens) (UniProt P03372). The assay can be described thus: qHTS assay to identify small molecule agonists of the estrogen receptor alpha (ER-alpha) signaling pathway in the presence of an antagonist (AID 1259383). Note: top concentration of the series differs between compounds; nearly all actives have a fitted effect of over 15% in size. The method, boiled down: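 Luciferase luminescence (ONE-Glo, 30min at room temperature) measured in VM7Luc4E2 cells after 22hr compound exposure at 15 concentrations, with 10.0nM ICI-182,780 final present; cells express endogenous ER-alpha and carry four EREs upstream of luciferase.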

Assay [7] can be described thus: qHTS assay to identify small molecule agonists or antagonists of the thyroid stimulating hormone receptor (TSHR) signaling pathway - wild type cell line counter screen (AID 1259384). The method, boiled down:
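Wild-type HEK293 cells were plated 18 h at 37 C/5% CO2, pin-dosed with compound plus Ro20-1724 medium, held 30 min at room temperature, then given cAMP-d2 and anti-cAMP-cryptate; fluorescence was read after 1 h. Fifteen concentrations, triplicate.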

For assay [8], the target named is Thyrotropin receptor (Homo sapiens) (UniProt P16473). The assay can be described thus: qHTS assay to identify small molecule antagonists of the thyroid stimulating hormone receptor (TSHR) signaling pathway (AID 1259385). Note: nearly all actives have a fitted effect of over 20% in size. Note: potency is the fitted concentration of half-maximal effect. The method, boiled down: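 TSHR-HEK293 cells were plated and held 18 h at 37C/5% CO2, then given compound plus Ro20-1724 and stimulated with TSH at 1.5 ng/mL final. After 30 min at room temperature, cAMP was detected with cAMP-d2/anti-cAMP-cryptate (1 h) by fluorescence.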

The nature of assay [9]: qHTS assay to identify small molecule agonists of the estrogen receptor alpha (ER-alpha) signaling pathway in the presence of an antagonist - cell viability counter screen (AID 1259386; active = well fitted curve in the direction sought with a large enough effect in the repeat runs; an effect the other way counts as inactive or inconclusive; note: nearly all actives have a fitted effect of over 30% in size; note: potency is the fitted concentration of half-maximal effect). An outline of the steps: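 Read-out: CellTiter-Fluor fluorescence after 1hr reagent incubation, measured in the same wells as the luciferase readout. VM7Luc4E2 cells were exposed to 15 compound concentrations with 10.0nM ICI-182,780 for 22hr at 37C.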

The target in assay [10] is Progesterone receptor (Homo sapiens) (UniProt P06401). The assay can be described thus: qHTS assay to identify small molecule agonists of the progesterone receptor (PR) signaling pathway (AID 1346784). Note: nearly all actives have a fitted effect of over 30% in size. An outline of the steps: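 Agonist qHTS: compounds pinned onto 3,000 PR-UAS-bla HEK 293T cells per well in charcoal-stripped serum medium, 16hr at 37C, then beta-lactamase activity measured by LiveBLAzer FRET fluorescence after 2 hours at room temperature.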

Several values for one entry are separate records, joined by “and”; a condition that tells them apart may be missing. Identical values can stand only once. Unmarked numbers belong to inactive results. Records with an inconclusive call do not appear. Activity calls are given as the source filed them. Unless noted, calls come from the whole dose curve.

Sequence of Estrogen receptor (Homo sapiens) (P03372 whole entry, looked up): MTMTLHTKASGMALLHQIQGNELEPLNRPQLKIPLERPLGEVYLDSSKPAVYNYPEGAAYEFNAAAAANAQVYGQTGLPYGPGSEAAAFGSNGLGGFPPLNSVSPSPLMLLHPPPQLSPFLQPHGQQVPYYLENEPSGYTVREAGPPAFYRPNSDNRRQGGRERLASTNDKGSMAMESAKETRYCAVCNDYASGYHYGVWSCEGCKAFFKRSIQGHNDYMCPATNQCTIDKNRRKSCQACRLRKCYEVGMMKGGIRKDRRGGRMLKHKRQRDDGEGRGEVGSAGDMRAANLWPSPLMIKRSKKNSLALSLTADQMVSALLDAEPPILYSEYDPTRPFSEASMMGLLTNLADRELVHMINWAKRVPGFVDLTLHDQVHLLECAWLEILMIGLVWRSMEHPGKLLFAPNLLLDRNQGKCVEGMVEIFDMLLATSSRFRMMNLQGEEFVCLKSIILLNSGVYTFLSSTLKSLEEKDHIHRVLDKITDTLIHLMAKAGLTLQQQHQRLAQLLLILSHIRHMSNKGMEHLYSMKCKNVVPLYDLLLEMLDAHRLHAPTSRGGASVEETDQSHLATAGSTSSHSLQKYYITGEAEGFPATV
Sequence of Androgen receptor (Homo sapiens) (P10275 whole entry, looked up): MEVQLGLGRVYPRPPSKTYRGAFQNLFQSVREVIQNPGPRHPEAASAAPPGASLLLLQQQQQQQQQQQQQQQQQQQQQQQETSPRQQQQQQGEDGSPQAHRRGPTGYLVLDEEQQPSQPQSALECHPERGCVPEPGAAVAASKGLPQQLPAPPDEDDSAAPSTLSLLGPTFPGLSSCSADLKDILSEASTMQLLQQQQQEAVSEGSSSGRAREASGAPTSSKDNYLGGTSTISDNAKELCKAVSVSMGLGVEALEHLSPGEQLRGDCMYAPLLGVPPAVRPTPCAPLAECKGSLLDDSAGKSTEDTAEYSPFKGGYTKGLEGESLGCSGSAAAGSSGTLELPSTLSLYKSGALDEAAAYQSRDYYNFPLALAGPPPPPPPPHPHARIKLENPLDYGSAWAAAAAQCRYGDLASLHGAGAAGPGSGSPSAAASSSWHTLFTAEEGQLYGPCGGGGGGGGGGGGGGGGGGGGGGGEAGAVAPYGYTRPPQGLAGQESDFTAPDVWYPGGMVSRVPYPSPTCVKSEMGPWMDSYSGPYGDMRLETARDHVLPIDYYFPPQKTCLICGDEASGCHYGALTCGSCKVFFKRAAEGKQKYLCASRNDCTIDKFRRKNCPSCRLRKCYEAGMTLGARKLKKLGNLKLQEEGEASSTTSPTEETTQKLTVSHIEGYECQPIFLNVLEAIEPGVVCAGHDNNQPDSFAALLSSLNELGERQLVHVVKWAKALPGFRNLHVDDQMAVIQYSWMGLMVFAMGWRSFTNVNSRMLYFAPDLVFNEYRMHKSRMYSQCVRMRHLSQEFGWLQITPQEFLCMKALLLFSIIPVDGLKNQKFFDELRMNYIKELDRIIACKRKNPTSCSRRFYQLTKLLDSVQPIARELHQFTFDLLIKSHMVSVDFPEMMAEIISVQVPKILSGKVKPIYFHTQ
Sequence of Estrogen receptor beta (Homo sapiens) (Q92731 whole entry, looked up): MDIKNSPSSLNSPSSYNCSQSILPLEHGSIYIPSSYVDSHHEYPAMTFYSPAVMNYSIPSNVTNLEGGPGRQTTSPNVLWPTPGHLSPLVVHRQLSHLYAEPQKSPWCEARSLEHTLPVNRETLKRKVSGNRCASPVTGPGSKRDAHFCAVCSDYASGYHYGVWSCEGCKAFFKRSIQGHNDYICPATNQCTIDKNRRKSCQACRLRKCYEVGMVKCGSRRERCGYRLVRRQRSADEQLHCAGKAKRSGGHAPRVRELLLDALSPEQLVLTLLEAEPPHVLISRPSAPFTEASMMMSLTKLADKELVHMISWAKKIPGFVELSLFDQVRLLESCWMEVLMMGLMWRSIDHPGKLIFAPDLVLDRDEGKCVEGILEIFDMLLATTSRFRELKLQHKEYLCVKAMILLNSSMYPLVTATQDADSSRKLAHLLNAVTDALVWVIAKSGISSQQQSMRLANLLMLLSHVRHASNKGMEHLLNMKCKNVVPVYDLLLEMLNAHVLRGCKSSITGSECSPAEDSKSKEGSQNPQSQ
Sequence of Thyrotropin receptor (Homo sapiens) (P16473 whole entry, looked up): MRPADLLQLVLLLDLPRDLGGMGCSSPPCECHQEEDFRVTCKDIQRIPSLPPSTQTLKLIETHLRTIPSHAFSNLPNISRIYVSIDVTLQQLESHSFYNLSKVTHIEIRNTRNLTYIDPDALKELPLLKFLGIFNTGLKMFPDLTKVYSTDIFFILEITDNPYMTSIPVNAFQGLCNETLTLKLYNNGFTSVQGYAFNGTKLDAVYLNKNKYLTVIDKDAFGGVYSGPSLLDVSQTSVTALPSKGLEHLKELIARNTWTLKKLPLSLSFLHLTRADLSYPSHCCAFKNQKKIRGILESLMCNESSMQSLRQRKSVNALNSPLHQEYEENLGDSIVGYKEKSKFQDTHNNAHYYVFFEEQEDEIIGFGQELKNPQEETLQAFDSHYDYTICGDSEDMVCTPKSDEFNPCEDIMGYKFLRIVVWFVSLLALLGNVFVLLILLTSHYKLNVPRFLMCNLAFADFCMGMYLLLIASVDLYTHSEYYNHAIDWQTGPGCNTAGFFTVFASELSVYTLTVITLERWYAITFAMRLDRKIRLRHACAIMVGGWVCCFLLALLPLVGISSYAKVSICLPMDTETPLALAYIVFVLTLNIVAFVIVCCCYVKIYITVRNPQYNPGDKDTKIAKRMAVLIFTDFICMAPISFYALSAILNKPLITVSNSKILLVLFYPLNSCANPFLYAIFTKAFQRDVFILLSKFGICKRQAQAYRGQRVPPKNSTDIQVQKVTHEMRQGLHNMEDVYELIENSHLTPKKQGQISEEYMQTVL
Sequence of Progesterone receptor (Homo sapiens) (P06401 whole entry, looked up): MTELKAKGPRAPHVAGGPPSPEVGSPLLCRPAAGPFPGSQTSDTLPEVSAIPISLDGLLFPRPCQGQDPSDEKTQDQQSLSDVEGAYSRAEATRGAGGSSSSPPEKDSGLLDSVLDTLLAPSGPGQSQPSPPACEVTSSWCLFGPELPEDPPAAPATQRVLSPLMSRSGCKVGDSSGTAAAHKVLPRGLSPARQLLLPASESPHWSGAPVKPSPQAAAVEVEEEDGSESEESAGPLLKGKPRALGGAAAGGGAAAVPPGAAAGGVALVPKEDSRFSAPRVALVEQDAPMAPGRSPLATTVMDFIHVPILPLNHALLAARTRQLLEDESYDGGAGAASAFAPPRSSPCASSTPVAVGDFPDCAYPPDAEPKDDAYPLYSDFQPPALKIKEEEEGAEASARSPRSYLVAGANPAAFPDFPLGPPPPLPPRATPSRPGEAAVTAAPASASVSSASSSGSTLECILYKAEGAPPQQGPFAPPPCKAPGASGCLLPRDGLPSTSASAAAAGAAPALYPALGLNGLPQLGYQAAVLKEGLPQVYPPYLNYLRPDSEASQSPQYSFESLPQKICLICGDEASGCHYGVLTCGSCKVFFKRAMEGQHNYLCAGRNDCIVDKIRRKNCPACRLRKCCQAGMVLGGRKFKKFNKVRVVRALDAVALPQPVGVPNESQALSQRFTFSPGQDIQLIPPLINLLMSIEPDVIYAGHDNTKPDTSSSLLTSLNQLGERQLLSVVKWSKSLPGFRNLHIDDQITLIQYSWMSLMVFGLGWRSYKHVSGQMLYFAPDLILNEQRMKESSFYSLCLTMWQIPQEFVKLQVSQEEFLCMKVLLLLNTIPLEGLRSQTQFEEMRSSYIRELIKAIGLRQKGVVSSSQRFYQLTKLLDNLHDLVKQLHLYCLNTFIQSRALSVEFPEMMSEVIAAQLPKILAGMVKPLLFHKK

Regarding `Cc1cccc(N(C)C)c1`, the Potency entry in assay [1], in assay [2], in [3], in assay [4], in [5] and in assay [6] was “inactive” in each case. For the same molecule, the Potency entry in assay [8] and in assay [9] was “inactive” in each case. Besides, the call in assay [7] and in assay [10] was inactive.

In the case of `CC(C)(C)c1cc(CCC(=O)NCCCCCCNC(=O)CCc2cc(C(C)(C)C)c(O)c(C(C)(C)C)c2)cc(C(C)(C)C)c1O`, the Potency entry in assay [1], in [2], in assay [3], in assay [4], in [5] and in [6] was “inactive” in each case. Moreover, the Potency entry in assay [8] and in assay [9] was “inactive” in each case. Moreover, the molecule was classed as inactive in [7] and in assay [10].

As to `CC(C)CCOCCC(C)C`, the Potency entry in assay [1], in assay [2], in assay [3], in [4], in [5] and in assay [6] was “inactive” in each case. Moreover, the Potency result in [8] and in [9] was “inactive” each time. For the same molecule, the molecule was classed as inactive in [7] and in assay [10].

In the case of `CCCC(=O)OCC(COC(=O)CCC)OC(=O)CCC`, the Potency entry in assay [1], in [2], in [3], in assay [4], in assay [5] and in assay [6] was “inactive” each time. Further, the Potency entry in assay [8] and in assay [9] was “inactive” each time. Moreover, the call in [7] and in assay [10] was inactive.

Turning to `CC1=CP(=O)(c2ccccc2)CC1` (stereo unspecified), the Potency entry in [1], in assay [2], in assay [3], in assay [4], in assay [5] and in [8] was “inactive” throughout. Also, the Potency result in assay [9] is “inactive”. The outcome in assay [7] and in assay [10] was inactive.

`Cc1oc(-c2ccccc2)nc1CCOc1ccc(C[C@H](Nc2ccccc2C(=O)c2ccccc2)C(=O)O)cc1`: the Potency is 27.3 µM (active) in assay [1]; 54.5 µM (active) in assay [2]; 27.3 µM (active) in assay [3]; 24.3 µM (active) in assay [5]; 48.6 µM (active) in assay [9]. Further, the Potency entry in assay [4], in assay [6] and in [8] was “inactive” in each case. Besides, the molecule was classed as inactive in [7].

For `c1ccc2c(c1)CCC2`, the Potency entry in assay [1], in assay [2], in [3], in [4], in assay [5] and in assay [6] was “inactive” throughout. The Potency entry in assay [8] and in assay [9] was “inactive” in each case. For the same molecule, the call in assay [7] and in assay [10] was inactive.

Consider `CCCCCCC(C)Nc1ccc(Nc2ccccc2)cc1` (stereo unspecified), for which, in [1], the Potency was 48.6 µM (active). Moreover, in [2], the Potency entry was “inactive”.

Consider `C=CC(C)(CCC=C(C)C)OC(=O)/C=C/c1ccccc1` (stereo unspecified), for which the Potency entry in assay [1], in [2], in [3], in assay [4], in assay [5] and in [6] was “inactive” each time. In addition, the Potency entry in assay [9] was “inactive”. Also, the outcome in [7] and in assay [10] was inactive.

Consider `CCN=c1cc2oc3cc(NCC)c(C)cc3c(-c3ccccc3C(=O)OCC)c-2cc1C`, for which the Potency in [1] is 0.272 µM (active); in [2], 272 nM (active) and 306 nM (active); in [3], 54.3 µM (active) and 24.3 µM (active); in assay [5], 54.3 µM (active) and 34.4 µM (active); in assay [9], 9.65 µM (active) and 9.69 µM (active). Further, the Potency entry in [4] and in assay [6] was “inactive” throughout. Besides, the molecule was classed as inactive in [10].

`CC1CNCC(C)O1` (stereo unspecified): the Potency entry in assay [1], in assay [2], in assay [3], in assay [4], in [5] and in assay [6] was “inactive” throughout. Besides, the Potency entry in [8] and in assay [9] was “inactive” throughout. For the same molecule, the molecule was called inactive in assay [7] and in assay [10].

Take `CC(NCCC(c1ccccc1)c1ccccc1)c1ccccc1` (stereo unspecified): the Potency was 26.6 µM (active) in assay [1]; 23.7 µM (active) in assay [2]; 18.8 µM (active) in assay [3]; 18.8 µM (active) in assay [5]; 29.8 µM (active) in assay [8]. Further, the Potency entry in [4] and in [6] was “inactive” each time. The result in assay [7] and in [10] was inactive.
